Assay results taken from PubChem BioAssay (EPA / NIEHS).
Results filed as inconclusive are left out. Calls of active or inactive are those of the source. Rule for the calls: active = hit-call score of the fitted dose curve at least 0.9, where 1 is the maximum; inconclusive = response in the unintended direction; inactive = score below 0.9.

Tested on: not listed separately
Experiment: ATG_M_61_XSP1: Attagene TRANS-FACTORIAL Multi-Species (XSP1) HepG2 Assay for M61 Transcription Factor (Internal Marker) (AID 2283797)
Description: (§1) ATG_XSP1_multi-species_TRANS is a cell-based, multiplexed assay created by modifying the existing Attagene TRANS-FACTORIAL system to include a panel of nuclear receptors from some or all the following species: human (Homo sapiens), mouse (Mus musculus), frog (Xenopus laevis), zebrafish (Danio rerio), chicken (Gallus gallus), and turtle (Chrysemys picta). The ECOTOX-FACTORIAL format uses HepG2, a human liver cell line, with measurements taken at 24 hours after chemical dosing in a 24-well plate. Xsp1 included 3 nM 6-alpha-fluorotestosterone to partially stimulate the androgen receptor.ATG_M_61_XSP1 is one of 29 assay components measured or calculated from the ATG_XSP1_multi-species_TRANS assay. It is designed to make measurements of mRNA induction, a form of inducible reporter, as detected with fluorescence intensity signals by Reverse transcription polymerase chain reaction (RT-PCR) and Capillary electrophoresis technology.This assay endpoint, ATG_M_61_XSP1, was analyzed in the positive analysis fitting direction relative to DMSO as the negative control and baseline of activity. Using a type of inducible reporter, measures of mRNA for gain-of-signal activity can be used to understand the background control at the transcription factor-level as they relate to the gene. Furthermore, this assay endpoint can be referred to as a secondary readout, because this assay has produced multiple assay endpoints where this one serves a background control function. To generalize the intended target to other relatable targets, this assay endpoint is annotated to the background measurement intended target family, where the subfamily is internal marker.
Human liver HepG2 cells are transiently transfected with multiple reporter transcription units (MRTUs) in 6-well plates using FuGene 6 reagent (Roche; 3 ml FuGene/1 mg DNA). The MRTU constructs are regulated by a cis-regulating element (promoter). […] A major difference between the CIS and TRANS system is that in CIS activities of endogenous TFs are measured, whereas the TRANS assay evaluates changes in activities of exogenous, chimeric NR-Gal4 proteins. […] At the end of 24 hour incubation, total RNA was isolated using TriZol reagent (Invitrogen). The isolated RNA is then reverse-transcribed using oligo(dT) primer and Mo-MLV reverse transcriptase (Invitrogen) with DNAse I (Ambion) treatment for 30 min. […] The fragments were purified using Qiaquick PCR columns (Qiagen), analyzed on an ABI 3130xL genetic analyzer (Applied Biosystems) with peak positions identified by using a set of X-rhodamine (ROX)-labeled MapMarker1000 molecular weight standards (BioVentures). […]

**Q.** With `CC1(C)CCC(=Cc2ccc(Cl)cc2)C1(O)Cn1cncn1` (stereo unspecified) as the compound, how does the outcome read?
**A.** Its outcome is “inactive”.

**Q.** With `CCN(CC)C(=O)C(C)Oc1cccc2ccccc12` (stereo unspecified) as the compound, how does the outcome read?
**A.** The outcome was “inactive”.

**Q.** For `Cc1c(COC(=O)[C@@H]2[C@H](/C=C(\Cl)C(F)(F)F)C2(C)C)cccc1-c1ccccc1`, which outcome is on record?
**A.** The outcome was “inactive”.

**Q.** For `COP(=S)(OC)Oc1ccc([N+](=O)[O-])c(C)c1`, which outcome is on record?
**A.** Its outcome is “inactive”.

Tested on: not listed separately
Experiment: ATG_M_19_XSP1: Attagene TRANS-FACTORIAL Multi-Species (XSP1) HepG2 Assay for M19 Transcription Factor (Internal Marker) (AID 2283798)
Description: as §1, with “receptor.ATG_M_19_XSP1” for “receptor.ATG_M_61_XSP1”, “ATG_M_19_XSP1,” for “ATG_M_61_XSP1,”
Human liver HepG2 cells are transiently transfected with multiple reporter transcription units (MRTUs) in 6-well plates using FuGene 6 reagent (Roche; 3 ml FuGene/1 mg DNA). The MRTU constructs are regulated by a cis-regulating element (promoter). […] A major difference between the CIS and TRANS system is that in CIS activities of endogenous TFs are measured, whereas the TRANS assay evaluates changes in activities of exogenous, chimeric NR-Gal4 proteins. […] At the end of 24 hour incubation, total RNA was isolated using TriZol reagent (Invitrogen). The isolated RNA is then reverse-transcribed using oligo(dT) primer and Mo-MLV reverse transcriptase (Invitrogen) with DNAse I (Ambion) treatment for 30 min. The one-tenth of the produced cDNA was amplified by PCR using Taq DNA polymerase (Invitrogen) and two reporter sequence-specific primers. The PCR products were fluorescently labeled by primer extension with 6-arboxyfluorescein (6-FAM) 5'-labeled reporter sequence-specific primer (2 min at 95 C, 20 s at 68 C and 10 min at 72 C) and these products were digested with 5U of HpaI (New England Biolabs) for 2h at 37 C. The fragments were purified using Qiaquick PCR columns (Qiagen), analyzed on an ABI 3130xL genetic analyzer (Applied Biosystems) with peak positions identified by using a set of X-rhodamine (ROX)-labeled MapMarker1000 molecular weight standards (BioVentures). The raw capillary electrophoresis data was processed using Attagraph software (Attagene).

**Q.** For `CC1(C)CCC(=Cc2ccc(Cl)cc2)C1(O)Cn1cncn1` (stereo unspecified), which outcome is on record?
**A.** Its outcome is “inactive”.

**Q.** For `CSC(=O)c1c(C(F)F)nc(C(F)(F)F)c(C(=O)SC)c1CC(C)C`, which outcome is on record?
**A.** The outcome was “inactive”.

**Q.** Which outcome does the source give for `Cc1c(COC(=O)[C@@H]2[C@H](/C=C(\Cl)C(F)(F)F)C2(C)C)cccc1-c1ccccc1` here?
**A.** Its outcome is “inactive”.

**Q.** Which outcome does the source give for `CC(C)NC(=O)N1CC(=O)N(c2cc(Cl)cc(Cl)c2)C1=O` here?
**A.** The outcome was “inactive”.

**Q.** With `CC1(C)C(C=C(Cl)Cl)C1C(=O)OC(C#N)c1cccc(Oc2ccccc2)c1` (stereo unspecified) as the compound, how does the outcome read?
**A.** The outcome was “inactive”.

Tested on: not listed separately
Experiment: ATG_M_32_XSP1: Attagene TRANS-FACTORIAL Multi-Species (XSP1) HepG2 Assay for M32 Transcription Factor (Internal Marker) (AID 2283799)
Method in brief: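 Reporter transcripts from the M32 internal-control unit measured by RT-PCR, FAM labelling, HpaI digestion and capillary electrophoresis after 24 h compound exposure of transfected HepG2, 3 nM 6-alpha-fluorotestosterone included; DMSO baseline, positive-direction fit.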

**Q.** Which outcome does the source give for `CC1(C)CCC(=Cc2ccc(Cl)cc2)C1(O)Cn1cncn1` (stereo unspecified) here?
**A.** Its outcome is “inactive”.

**Q.** With `CSC(=O)c1c(C(F)F)nc(C(F)(F)F)c(C(=O)SC)c1CC(C)C` as the compound, how does the outcome read?
**A.** The outcome was “inactive”.

**Q.** Which outcome does the source give for `Cc1c(COC(=O)[C@@H]2[C@H](/C=C(\Cl)C(F)(F)F)C2(C)C)cccc1-c1ccccc1` here?
**A.** The outcome was “inactive”.

**Q.** With `COP(=S)(OC)Oc1ccc([N+](=O)[O-])c(C)c1` as the compound, how does the outcome read?
**A.** Its outcome is “inactive”.

**Q.** Which outcome does the source give for `CC(C)NC(=O)N1CC(=O)N(c2cc(Cl)cc(Cl)c2)C1=O` here?
**A.** The outcome was “inactive”.

**Q.** With `CC1(C)C(C=C(Cl)Cl)C1C(=O)OC(C#N)c1cccc(Oc2ccccc2)c1` (stereo unspecified) as the compound, how does the outcome read?
**A.** The outcome was “inactive”.

Biological target: Peroxisome proliferator-activated receptor gamma (Homo sapiens) (UniProt P37231)
Experiment: ATG_hPPARg_XSP1: Attagene TRANS-FACTORIAL Multi-Species (XSP1) HepG2 Assay for human Peroxisome Proliferator-activated Receptor gamma (PPARg) (AID 2283800)
Method in brief: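 Reporter mRNA induction, measured by RT-PCR with capillary electrophoresis 24 h after dosing, scored as gain over DMSO. Transfected HepG2 cells express exogenous NR-Gal4 chimeras driving GAL4-UAS reporters; medium includes 3 nM 6-alpha-fluorotestosterone.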

Sequence of Peroxisome proliferator-activated receptor gamma (Homo sapiens) (P37231 whole entry, looked up): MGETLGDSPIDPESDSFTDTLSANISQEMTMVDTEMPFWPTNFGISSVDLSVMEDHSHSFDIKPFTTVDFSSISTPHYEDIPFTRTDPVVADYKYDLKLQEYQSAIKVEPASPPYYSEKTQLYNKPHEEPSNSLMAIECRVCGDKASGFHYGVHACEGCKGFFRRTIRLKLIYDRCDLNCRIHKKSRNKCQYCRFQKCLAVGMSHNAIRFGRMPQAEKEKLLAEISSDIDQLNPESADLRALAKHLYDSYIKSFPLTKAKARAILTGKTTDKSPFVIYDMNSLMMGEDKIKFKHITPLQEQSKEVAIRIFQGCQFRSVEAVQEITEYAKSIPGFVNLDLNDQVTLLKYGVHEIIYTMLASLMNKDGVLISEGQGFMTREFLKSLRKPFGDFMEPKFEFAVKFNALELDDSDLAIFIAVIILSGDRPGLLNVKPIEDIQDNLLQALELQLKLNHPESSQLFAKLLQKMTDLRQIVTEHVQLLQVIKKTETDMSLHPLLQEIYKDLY

**Q.** With `CC1(C)CCC(=Cc2ccc(Cl)cc2)C1(O)Cn1cncn1` (stereo unspecified) as the compound, how does the outcome read?
**A.** Its outcome is “inactive”.

**Q.** For `CSC(=O)c1c(C(F)F)nc(C(F)(F)F)c(C(=O)SC)c1CC(C)C`, which AC50 is on record?
**A.** The AC50 was 7.26 µM (active).

**Q.** With `CCN(CC)C(=O)C(C)Oc1cccc2ccccc12` (stereo unspecified) as the compound, how does the AC50 read?
**A.** The AC50 was 48.4 µM (active).

**Q.** Which outcome does the source give for `Cc1c(COC(=O)[C@@H]2[C@H](/C=C(\Cl)C(F)(F)F)C2(C)C)cccc1-c1ccccc1` here?
**A.** Its outcome is “inactive”.

**Q.** For `COP(=S)(OC)Oc1ccc([N+](=O)[O-])c(C)c1`, which AC50 is on record?
**A.** Its AC50 is 64.4 µM (active).

**Q.** For `CC(C)NC(=O)N1CC(=O)N(c2cc(Cl)cc(Cl)c2)C1=O`, which AC50 is on record?
**A.** The AC50 was 31.3 µM (active).

**Q.** With `CC1(C)C(C=C(Cl)Cl)C1C(=O)OC(C#N)c1cccc(Oc2ccccc2)c1` (stereo unspecified) as the compound, how does the AC50 read?
**A.** Its AC50 is 4.23 µM (active).

Tested on: zebrafish Peroxisome Proliferator-activated Receptor gamma (PPARg), gene 557037
Experiment: ATG_zfPPARg_XSP1: Attagene TRANS-FACTORIAL Multi-Species (XSP1) HepG2 Assay for zebrafish Peroxisome Proliferator-activated Receptor gamma (PPARg) (AID 2283801)
Method in brief: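 Trans-activation readout of chimeric zebrafish PPARg–GAL4 in transiently transfected human HepG2 cells, 24 h chemical exposure (medium includes 3 nM 6-alpha-fluorotestosterone). Reporter transcripts measured by RT-PCR and capillary electrophoresis, fitted as gain over DMSO.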

**Q.** For `CSC(=O)c1c(C(F)F)nc(C(F)(F)F)c(C(=O)SC)c1CC(C)C`, which outcome is on record?
**A.** Its outcome is “inactive”.

**Q.** For `CCN(CC)C(=O)C(C)Oc1cccc2ccccc12` (stereo unspecified), which outcome is on record?
**A.** Its outcome is “inactive”.

**Q.** With `COP(=S)(OC)Oc1ccc([N+](=O)[O-])c(C)c1` as the compound, how does the outcome read?
**A.** Its outcome is “inactive”.

**Q.** For `CC1(C)C(C=C(Cl)Cl)C1C(=O)OC(C#N)c1cccc(Oc2ccccc2)c1` (stereo unspecified), which AC50 is on record?
**A.** Its AC50 is 3.54 µM (active).
